PubChem BioAssay (NCI)
“And” between values parts separate entries of the source, which are not always exact repeats. Identical values can stand only once. The panel holds about 79,000 compounds, 15% with a hit somewhere; the sample as a whole holds those more often. No stated cut-off is given here; in the data, active means growth inhibition above about 70%; inactive means the rest.

What was measured:
[1] = NCI Yeast Anticancer Drug Screen. Data for the rad50 strain (AID 155);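 further: 0% = growth of vehicle-only cultures of the same strain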; settings: S. cerevisiae rad50 strain growth inhibition; at 50.0 µM; active compounds read high
How it was run: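 Compounds were tested on a yeast strain with an engineered DNA damage repair alteration; the reported value is growth inhibition normalised to vehicle treatment.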

[2] = NCI Yeast Anticancer Drug Screen. Data for the mec2-1 strain (AID 157); settings: S. cerevisiae mec2-1 strain, at 50.0 µM, active compounds read high
How it was run: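 Mutant yeast (mec2-1) grown with compound; growth inhibition relative to vehicle control reported.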

[3] = NCI Yeast Anticancer Drug Screen. Data for the sgs1 mgt1 strain (AID 161);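 further: 0% = growth of cultures given vehicle only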; settings: S. cerevisiae sgs1 mgt1 strain, at 50.0 µM, active compounds read high
How it was run: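 This yeast growth screen uses a strain with defined DNA-repair lesions; compound-treated growth is compared with vehicle-treated growth.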

[4] = NCI Yeast Anticancer Drug Screen. Data for the cln2 rad14 strain (AID 165);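 further: 0% = growth equal to vehicle treated cultures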; settings: S. cerevisiae cln2 rad14 strain, at 50.0 µM, active compounds read high
How it was run: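 Readout is yeast growth inhibition versus vehicle-treated controls, using a strain with cln2 and rad14 alterations exposed to compound.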

[5] = NCI Yeast Anticancer Drug Screen. Data for the bub3 strain (AID 167); settings: S. cerevisiae bub3 mutant strain, at 50.0 µM, active compounds read high
How it was run: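 Growth of a checkpoint-deficient yeast mutant is measured after compound exposure. Values represent inhibition relative to vehicle.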

[6] = NCI Yeast Anticancer Drug Screen. Data for the mlh1 rad18 strain (AID 175); settings: S. cerevisiae mlh1 rad18 strain growth inhibition; at 50.0 µM; active compounds read high
How it was run: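 Genetically defined yeast (DNA repair-deficient) exposed to compounds; growth inhibition determined relative to vehicle.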

Measured: growth inhibition

O=C(Cl)OCCOCCOC(=O)Cl
inactive: [1] -4.35% | [2] -6.1% | [3] 6.95% | [4] -28.1% | [5] -3.15% | [6] -4.4%

COc1ccc(/C=C/c2cc(OC)c3c(c2)OCO3)cc1O
inactive: [1] 4.4% | [2] 5.45% | [3] -9.55% | [4] 0.9% | [5] 1.7% | [6] -7.75%

CC(=O)OC1CCC2(C)C(=CC=C3C4CCC(=O)C4(C)CCC32)C1 (configuration not stated)
inactive: [1] 5.85% and 8.55% | [2] 44.6% and 36.8% | [3] -5.15% and 3.5% | [4] 3% and 2.9% | [5] 35.1% and 34.3% | [6] 22.5% and 10.2%

NC(N)=NCCN=C(N)N
inactive: [1] -2.7% | [2] -30.1% | [3] -29.6% | [4] -24.1% | [5] -53.2% | [6] -9.15%

CNC(=O)Oc1cccc(N=CN(C)C)c1
inactive: [1] 7.65% | [2] 1.05% | [3] 0% | [4] 9.9% | [5] -20.4% | [6] 16.7%

S=C=NCc1ccccc1
inactive: [1] -1.55% | [2] 2.65% | [3] 20.4% | [4] -12.9% | [5] 0.85% | [6] 1.9%

O=C(c1ccc([N+](=O)[O-])cc1)C1NC1c1ccccc1 (configuration not stated)
inactive: [1] -24.2% | [2] -16.6% | [3] 24% | [4] -2.65% | [5] 22.3% | [6] -15.7%

CC(CC(C)(C)C)C(=O)Cl (configuration not stated)
inactive: [1] 7.85% | [2] -2.7% | [3] 5.35% | [4] 10.9% | [5] 4.15% | [6] 23.4%

[NH-]C(CCC(N)=O)C(=O)O.[NH-]C(CCC(N)=O)C(=O)O.[Zn+2] (configuration not stated)
inactive: [1] -23.1% | [2] -22.9% | [3] -27.1% | [4] 13.3% | [5] -26.6% | [6] -38.2%

CCOP(=O)(NCCc1ccccc1)OCC
inactive: [1] -36.6% | [2] -37.4% | [3] -7.3% | [4] -3.9% | [5] -33% | [6] -12.4%

CN(C)c1ccc(N=[N+]=[N-])cc1
inactive: [1] 3.05% | [2] 11% | [3] 10.3% | [4] -74.8% | [5] -6.45% | [6] 8.15%

c1ccc2c(c1)Nc1ccccc1S2
inactive: [1] 41% | [2] 10.1% | [3] 17.9% | [4] 28.4% | [5] 28.5% | [6] 34.2%

COC(C)CCOC(=O)Cc1ccccc1 (configuration not stated)
inactive: [1] 16.1% | [2] -5.25% | [3] -0.15% | [4] -41% | [5] 13.4% | [6] 5.25%

O=C1NC(=S)NC(=O)C1=CC1CC1
inactive: [1] 22.6% | [2] 13.8% | [3] 17.4% | [4] 19.6% | [5] 9.2% | [6] 29.6%

Nc1[nH]c(=S)[nH]c(=O)c1Cn1ccnc1
inactive: [1] -20.4% | [2] 0.8% | [3] -23.4% | [4] -17.1% | [5] -11.2% | [6] -33.8%

NNC(=O)c1ccc(O)cc1
inactive: [1] 1.15% | [2] -2.65% | [3] -13.3% | [4] -17.4% | [5] -0.05% | [6] 18.2%

C=CC[NH-].C=CC[NH-].CC(=O)CC(C)=O.CC(=O)CC(C)=O.[Ni+2]
inactive: [1] -2.65% | [2] -6.75% | [3] -7.4% | [4] -9.35% | [5] -1.1% | [6] -3.35%

COC(=O)C1C(O)C(C)C(O)C(C)/C=C\C=C(C)C(=O)Nc2c(C)c(OC(C)=O)c3c(c2O)C(=O)C(C)=C2OCOC(=C23)C(C)=CC(C)(O)C(O)C(C)C1O (configuration not stated)
inactive: [1] 11.9% and -16.8% and 23.8% | [2] -15.7% and -27.9% and -5.4% | [3] 12.1% and -26.9% and 3.05% | [4] -10.2% and -5.2% and 9.2% | [5] 26.9% and -13.5% and 10% | [6] 16.6% and -24.6% and 19.4%

O=C(CF)NCCCl
inactive: [1] -3.45% | [2] -8.8% | [3] -1.65% | [4] 9.5% | [5] 9.65% | [6] 1.45%

O=[P+](O)c1cc2ccccc2c2ccccc12
inactive: [1] -33% | [2] 17.2% | [3] -4.75% | [4] -46.2% | [5] -10.9% | [6] 1.35%

C[CH2][Sn](=[O])[c]1ccccc1
inactive: [1] -21.9% | [2] -17.6% | [3] 3.3% | [4] 10.3% | [5] -0.9% | [6] -23.4%

O.O.[NH-]C1(C(=O)O)CCCC1.[NH-]C1(C(=O)O)CCCC1.[Ni+2]
inactive: [1] -12% | [2] -15.9% | [3] -16.6% | [4] 19.4% | [5] -48.9% | [6] -17.4%

CC(NC1=NCCO1)c1cccs1 (configuration not stated)
inactive: [1] 12.2% | [2] -2.15% | [3] -20.1% | [4] 25.9% | [5] 15.7% | [6] -12.9%

CN1C(=O)N(C)C(O)C(Cl)(Br)C1=O (configuration not stated)
inactive: [1] -0.5% | [2] 2.5% | [3] 7.3% | [4] 26.2% | [5] 5.9% | [6] 12.7%

CCC(Br)(CC)C(N)=O
inactive: [1] -33.5% | [2] -5.4% | [3] -26.1% | [4] -89.7% | [5] -28.1% | [6] -27.9%

CN(c1ccccc1)[N+](=O)[O-]
inactive: [1] -9.45% | [2] -12.2% | [3] -14.2% | [4] -5.1% | [5] -7.8% | [6] -5.3%

CCN(CC)C1C=CCCC1 (configuration not stated)
inactive: [1] -18.1% | [2] -8.05% | [3] -20.1% | [4] 0.75% | [5] -11.7% | [6] -7.3%

CC(N)CCc1ccccc1 (configuration not stated)
inactive: [1] 2.7% | [2] -19.9% | [3] -1.15% | [4] 24.7% | [5] 3.6% | [6] 12.4%

c1ccc(C2=NCN3CC23c2ccccc2)cc1 (configuration not stated)
inactive: [1] -3.6% | [2] 2.2% | [3] 14.4% | [4] 13.4% | [5] -48.8% | [6] 3.45%

FC(F)(F)c1ccc(Cl)c(NC2=NCCS2)c1
inactive: [1] 14.2% | [2] 24.8% | [3] 19.4% | [4] 11.2% | [5] 11% | [6] 20.2%

COC(=O)N/N=C(\C)C(CN(C)C)C(c1ccccc1)c1c(O)c2ccccc2oc1=O (configuration not stated)
inactive: [1] 35.4% | [2] 28.9% | [3] 47% | [4] 34.6% | [5] 49.4% | [6] 34.1%

CN(C)CCO
inactive: [1] -21.4% | [2] 11.5% | [3] 4.55% | [4] -1.65% | [5] 23.4% | [6] 35.4%

O=C1CC(=O)N(C2CCC(C3CCCCC3)CC2)C(=O)N1 (configuration not stated)
inactive: [1] 14.1% | [2] 4.85% | [3] 27.5% | [4] 1.35% | [5] 22.3% | [6] 5.75%

CC(=O)Oc1ccc(C=C(C#N)C#N)cc1
inactive: [1] 40.6% | [2] 6.6% | [3] 12.4% | [4] -7.1% | [5] 2.05% | [6] 14.9%

COC1C=CC23c4cc5c(cc4COC2(O)CN(C)C3C1)OCO5 (configuration not stated)
inactive: [1] -18.2% | [2] -26.2% | [3] -56.5% | [4] -4.5% | [5] -18.9% | [6] -28.6%

CCOP(=O)(OCC)/C(=C/c1cccs1)CC(C)=O
inactive: [1] 7.8% | [2] -57.6% | [3] -27.9% | [4] 14.6% | [5] -25.9% | [6] -76%

Cc1ccc(NC2=NCCS2)cc1Cl
inactive: [1] 3.05% | [2] 7.15% | [3] 12.1% | [4] 10.8% | [5] 10.2% | [6] 16.1%
